Shown are actives, neighbours in structure and some others; about 2.8% of the full set was active somewhere.
POLH inh: DNA polymerase eta (human) inhibition; Potency, µM (top dose mostly 114 µM), for inactives: at the highest dose activity change, negative = inhibition, usual class: inhibitors; recombinant Pol eta, fluorescent DNA replication assay; actives 1.2% (n = 390,000); Q9Y253; AID 588591; also: potency is read from the fitted curve at half-maximal effect; % is scaled to controls: 0 for no effect and ±100 for the full control effect
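Pol eta at 10 nM preincubated with compounds 15 min at room temperature; reaction started with fluorescent substrate (50 nM final) and read kinetically at 0 and 10 min.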
POLB inh: DNA polymerase beta (human) inhibition; Pol beta primer extension/strand displacement, fluorescence kinetic; actives 1.3% (n = 340,000); Potency, µM (doses to about 114 µM), without a hit: at the top dose activity change, negative = inhibition, most hits filed as inhibitors; AID 485314; also: potency is read from the fitted curve at half-maximal effect; % is scaled to controls: 0 for no effect and ±100 for the full control effect
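10 nM enzyme + cpd, 15 min RT; start with substrate 50 nM final; read 0 min and after 10 min RT. Corrected, normalized data; 4-parameter Hill curve fit.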
PI5P4Ka inh: inhibitors of human PI5P4K alpha. max response, %. actives 1.2% (n = 330,000). P48426. AID 652105. PI5P4Kalpha enzyme, ADP-Glo luminescence, 60 min; active compounds read low; active = max response of -50% or lower; inconclusive = between -30% and -50%; inactive = -30% or higher; also: value at the top dose of about 77 µM; % is scaled to controls: 0 for no effect and ±100 for the full control effect
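Human PI5P4Kalpha with substrate in 0.038 M HEPES pH 7.4, 0.28 mM EGTA, 0.1% CHAPS, 5% DMSO; reaction started with 5 microM ATP (final), 60 min at room temperature. ADP formed read by ADP-Glo luminescence.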
Pol iota inh: blocks human DNA polymerase iota activity. Q9UNA4. Pol iota fluorescent replication assay, 10 min. Potency, µM (highest dose often 115 µM), for inactives: at the highest dose activity, negative = inhibition, actives largely listed as inhibitors. actives 1% (n = 390,000). AID 588590; also: potency is read from the fitted curve at half-maximal effect
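Fluorescent replication assay read twice, at 0 min and 10 min after adding 50 nM (final) substrate. Enzyme (10 nM) and compounds were first incubated 15 min at room temperature; enzyme-free buffer wells were negative controls.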
POLK inh: inhibitors of human DNA polymerase kappa; Q9UBT6; purified Pol kappa, fluorescent DNA synthesis assay, 10 min; Potency, µM (series often up to 107 µM), inactives show at the top dose activity, negative = inhibition, actives largely listed as inhibitors; actives 0.53% (n = 400,000); AID 588579; also: potency is read from the fitted curve at half-maximal effect; % is scaled to controls: 0 for no effect and ±100 for the full control effect
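10 nM Pol kappa was preincubated with compounds for 15 min at room temperature. Reaction started with 50 nM (final) substrate. Fluorescence read kinetically at 0 and 10 min.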
FEN1 inhibitor: blocks human flap endonuclease 1. P39748. Recombinant FEN1 flap cleavage, fluorescence, 15 min. Potency, µM (titrated, usually from 114 µM), inactives show top-dose activity change, negative = inhibition, actives largely listed as inhibitors. actives 0.35% (n = 390,000). AID 588795; also: potency is read from the fitted curve at half-maximal effect; % is scaled to controls: 0 for no effect and ±100 for the full control effect; nearly all actives have a fitted effect of over 65% in size
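Enzyme 10 nM, 15 min RT preincubation with compound; start with substrate 50 nM final; reads at 0 and 15 min; qHTS titration, four-parameter Hill fit.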
ADP-Glo counter: ADP-Glo luciferase interference, PI5P4K counter-screen | shares compounds with PI5P4Ka inh | ADP-Glo detection counter-screen, luciferase luminescence, no enzyme | Potency, µM (series often up to 76.9 µM), for the others: top-dose activity change, negative = inhibition, usual class: inhibitors | 1,100 tested, under 10 active | AID 743285
* marks the source's active call; other numbers are inactive results; ? = inconclusive; nt = no result shown. Unless noted, calls follow the shape of the dose curve; as a rule, active = well fitted curve in the direction sought with a large enough effect; inconclusive = small, poorly fitted or top-dose-only effect, or another doubt; inactive = no such curve, though single readings can be large; an effect the other way counts as inactive or inconclusive.

SMILES | POLH inh | POLB inh | PI5P4Ka inh | Pol iota inh | POLK inh | FEN1 inhibitor | ADP-Glo counter
CCOc1cc(-c2nc(-c3ccc(-c4ccc(C)cc4)nc3OC)no2)cc(OCC)c1OCC | -12.4% | ? | nt | 26.7% | 0.1% | -4.3% | nt
CCc1ccccc1NC(=O)C(=O)NCC(c1cccnc1)N1CCN(c2ccccc2F)CC1 (stereo unspecified) | -15.7% | 7.1% | nt | -5.0% | -14.5% | -10.4% | nt
O=C(Nc1cc(S(=O)(=O)N2CCOCC2)ccc1O)c1ccc(NS(=O)(=O)c2ccc(Cl)s2)cc1 | -7.5% | 7.5% | -58.8* | -19.6% | -5.8% | -8.4% | 2.9%
O=C(NCc1ccccc1)C(c1ccccc1F)n1c(=O)c(-c2ccco2)nc2ccccc21 (stereo unspecified) | nt | nt | -63.6* | nt | nt | nt | -5.3%
O=C(OCC(=O)N1N=C(c2ccc(Cl)cc2)CC1c1ccco1)c1cccnc1 (stereo unspecified) | 28.2µM* | nt | -71.4* | ? | 44.7µM* | ? | -1.1%
CCOC(=O)C1CCCN(C(=O)c2ccc(F)c(C)c2)CC1 (stereo unspecified) | nt | nt | ? | nt | nt | nt | -1.0%
CN(Cc1cn(-c2ccccc2)nc1-c1cc2ccccc2o1)C(=O)CCC(=O)O | -17.6% | 7.6% | -58.5* | 32.3% | 0.6% | -3.9% | -0.5%
Clc1ccc2nc(-c3ccco3)c(Cc3ccsc3)n2c1 | nt | nt | -66.2* | nt | nt | nt | -2.0%
N#C/C(=C\c1ccc(N2CCOCC2)o1)c1nc2ccccc2[nH]1 | ? | ? | -20.5 | -12.7% | ? | ? | nt
CC(C)C(=O)Nc1nnc(CCc2ccccc2)s1 | -6.0% | 0.7% | -50.5* | -2.1% | -19.9% | 15.6% | -2.7%
Cc1cccc(-n2c(=S)[nH]c3sc4c(c3c2=O)CCc2ccccc2-4)c1 | -8.0% | 5.2% | -77.0* | 64.3% | -24.6% | -1.3% | 0.1%
O=C(NCc1ccc2c(c1)OCO2)C1CCCN1C(=O)Nc1ccc(Cl)cc1 (stereo unspecified) | -3.5% | 52.2% | 7.8 | 32.8% | -8.6% | -5.0% | nt
CC(C)(C)[C@H]1C=C(C(=O)N2CCOCC2)O[C@@H](OCc2ccc(CO)cc2)C1 | -2.1% | 45.1% | 0.5 | ? | -1.5% | 16.6% | 3.2%
CC(C)(C)c1ccc(NC(=O)C2=CC=CN3CCS(=O)(=O)N=C23)cc1 | -1.6% | nt | 4.5 | 6.7% | 5.9% | 12.7% | 3.2%
COCc1ccc2oc(C(=O)O)cc2c1 | -16.5% | 19.1% | -67.6* | -15.6% | -6.6% | 21.1% | -0.5%
O=C(NCCCN1CCOCC1)c1sc2cc([N+](=O)[O-])ccc2c1Cl | -13.7% | 88.8% | -67.7* | 59.5% | -0.5% | ? | -0.7%
O=c1c(Cc2ccccc2)c(O)nc2n1CCS2 | 11.6% | 36.1% | -55.3* | 6.3% | 1.0% | 1.1% | 3.9%
N#Cc1c(NC(=O)CSc2ncccn2)oc(-c2ccccc2)c1-c1ccccc1 | 10µM* | nt | -58.2* | ? | ? | -1.4% | 5.8%
CC(=O)NC(C)(c1ccccc1)c1nc(-c2cncnc2)cs1 (stereo unspecified) | nt | nt | 1.1 | nt | nt | nt | nt
Nc1cc(F)ccc1N1CCCCCC1 | -15.0% | 22.0% | 0.8 | 55.8% | -4.1% | 3.0% | nt
O=c1/c(=C\c2cccnc2)sc2nc3ccccc3n12 | -10.8% | -0.8% | -1.3 | -9.2% | -2.3% | -2.7% | nt
O=C(N=Nc1c(O)[nH]c2ccc(F)cc12)c1ccc(NS(=O)(=O)c2cccs2)cc1 | ? | nt | -15.4 | 19.8% | -7.8% | -24.2% | nt
O=C(/C=C/c1ccccc1)NCc1ccco1 | -12.4% | -1.8% | 0.4 | 29.6% | -6.1% | -4.5% | nt
COc1ccc(NC(=O)c2ccccc2NS(=O)(=O)c2ccc(C)cc2)c([N+](=O)[O-])c1 | -17.9% | 23.8% | -1.9 | -16.3% | -19.7% | 0.5% | nt
O=C(CCn1nnc2ccccc21)Nc1nnc(Cc2ccccc2)s1 | ? | ? | -52.6* | ? | -27.6% | 6.8% | 0.6%
SMILES | POLH inh | POLB inh | PI5P4Ka inh | Pol iota inh | POLK inh | FEN1 inhibitor | ADP-Glo counter
COc1ccc(C(=O)N2CCC(n3nccc3NC(=O)C3CC3)CC2)cc1F | -18.4% | 8.3% | -5.5 | 30.3% | 6.1% | 0.8% | nt
CCc1nc2c(OCC3CCCCC3)cccn2c1N(C)C(=O)c1ccc(C)cc1 | nt | nt | -4.4 | nt | nt | nt | nt
O=C(NCc1ccc(Cl)cc1)C1CCN(S(=O)(=O)c2ccc(F)cc2)CC1 | 8.8% | ? | 3.3 | 9.9% | ? | 2.0% | nt
Cc1cccc(C)c1NC(=O)C(c1ccc(C#N)cc1)n1c(=O)c(-c2ccco2)nc2ccccc21 (stereo unspecified) | nt | nt | -52.8* | nt | nt | nt | -1.5%
CCOC(=O)c1c(C)[nH]c(=S)c(C#N)c1-c1ccc(OC)cc1 | -19.3% | 20.3% | nt | ? | -8.0% | 4.4% | nt
O=C(c1ccc(F)cc1)N1CCC(c2nc(-c3ccc(S(=O)(=O)N4CCCC4)cc3)no2)CC1 | -12.1% | 31.4% | nt | 15.0% | 10.9% | -0.1% | nt
CCOc1ccc(C(Nc2cccnc2)c2cc(Cl)c3cccnc3c2O)cc1 (stereo unspecified) | ? | 6.0% | -68.2* | 48.3% | -9.3% | ? | -0.5%
CCC(C)(C)NC(=O)c1ccc(Sc2nncn2C)c([N+](=O)[O-])c1 | -17.4% | ? | -0.2 | 121.6% | -3.4% | 3.6% | nt
Cc1ccc(NC(=O)C(Cc2ccccc2)NS(=O)(=O)c2ccc3c(c2)oc(=O)n3C)cc1F (stereo unspecified) | -6.9% | -1.2% | nt | 8.8% | -13.8% | 3.1% | nt
O=c1cc(-c2ccccc2)c2cc(Cl)c3c(c2o1)CN(Cc1ccccc1)CO3 | 5.8% | 9.4% | nt | -13.6% | 13.5% | 21.1% | nt
CC(C)C(=O)Nc1nnc(NC(=S)Nc2ccccc2)s1 | -22.1% | 30.7% | -55.9* | 96.0% | 6.8% | 2.9% | -8.5%
CCOC(=O)c1nnn(-c2ccccc2)c1C | -8.8% | -19.7% | -0.3 | -4.0% | -4.4% | -8.2% | -1.4%
Cc1ccc(OCc2nnc(SC(C)C(=O)O)n2-c2ccccc2)cc1 (stereo unspecified) | -19.2% | -1.7% | -27.6 | 35.6% | 0.0% | 2.5% | nt
Cc1nc2ccc(NC3=NCCCCC3)cc2s1 | ? | -12.0% | -54.6* | 9.2% | -15.4% | 0.2% | -9.8%
Clc1ccc2nc(CSc3nc4ccccc4o3)cn2c1 | 3.6% | -4.3% | -82.8* | -3.9% | -14.5% | 2.6% | -7.4%
CC(C)(C)C1=Nn2c(nnc2-c2n[nH]c3c2CCC3)SC1 | -5.2% | 9.0% | -61.1* | 5.8% | -1.3% | -1.0% | 1.4%
